Results from the OligoGym collection.

What follows are sequences tested against C9orf93 (assay: pooled miR-30 sensor sort-seq; sequence = guide strand). Details: shRNA.
Further: reference of the scale not given here.

Row | Sequence | sensor-assay potency score (higher = more potent)
1 | TTGAATGGTCTCGTGATCCTAT | 0.611
2 | TAAACAACGCAACTGCTCCTTT | 0.206
3 | TTAACTCTTTATTAACATCAGC | -1.03
4 | TTGTCTTTGCTTGAAGTTCTGA | 0.0324
5 | TTTAGTGTGAGAGTCTATCTTC | 0.39
6 | TTTGCTTCTGCAACGATGCTGT | 0.756
7 | TTGCACAGCAGTATCTTGCTCC | 0.17
8 | TTGGTTGTTATTTCTAACTTTT | -0.955
9 | TTCCTTTCTAGCAACAGCTAGG | -0.694
10 | TTAATTGTACTGTTAACTCTTC | -0.0565
11 | TTTGGTAAAGGTGTCTTCCTGA | 0.821

Each sequence was assayed against CA4 in the same assay as above. Details: shRNA.

Row | Sequence | sensor-assay potency score (higher = more potent)
12 | TCACTGTCTGTTCCTTGTCGTA | -1.4
13 | TCGTAGTGCTCATCTCAGGTTT | -0.761
14 | TTTTTGTCCACCTTTGCCTTGG | -0.0193
15 | TTGGACAGTCCACGTTTGCTTC | -0.84
16 | TTCCTTGTCGTAGTACAGCTTC | -0.302
